Results on 37 compounds are retold here after PubChem BioAssay AID765 (NMMLSC, 2007).

Unmarked numbers belong to inactive results. Active and inactive are the calls of the source. No stated cut-off is given here; in the data, active means inhibition above about 31%; inactive means the rest.

Sequence of N-formyl peptide receptor 2 (Homo sapiens) (P25090 whole entry, looked up): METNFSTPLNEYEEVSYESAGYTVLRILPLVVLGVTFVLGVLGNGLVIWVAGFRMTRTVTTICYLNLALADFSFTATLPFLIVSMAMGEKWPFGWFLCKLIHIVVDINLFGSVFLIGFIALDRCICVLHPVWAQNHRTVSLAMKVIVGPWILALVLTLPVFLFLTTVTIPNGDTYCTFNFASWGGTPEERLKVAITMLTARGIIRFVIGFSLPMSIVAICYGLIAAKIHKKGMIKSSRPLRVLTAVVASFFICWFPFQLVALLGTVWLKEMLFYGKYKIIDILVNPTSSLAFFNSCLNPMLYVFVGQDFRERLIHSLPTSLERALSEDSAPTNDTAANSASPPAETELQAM

The assay concerns the target N-formyl peptide receptor 2 (Homo sapiens) (UniProt P25090). Description: human FPR2 ligand displacement single-point screen – cell-based, flow cytometry, single concentration (AID 765). Particulars: FPRL1-expressing cells, fluorescent ligand binding inhibition, stronger effect = higher value; at 5.1 µM unless noted.
Usually inhibition stands for the relative decrease from the control value, in per cent. In the case of `Cc1ccc(-c2cc(C(F)F)nc(N3CCN(c4cccc(Cl)c4)CC3)n2)cc1`, the inhibition was -3.5% [at 5.4 µM].
As for `CCOC(=O)N1CCN(c2nc(-c3ccccc3Cl)c3cc(Br)ccc3n2)CC1`, the figure is -4.5% [at 4.7 µM]; as for `COc1ccc(-c2cc(C(F)(F)F)nc(N3CCN(c4ccccc4)CC3)n2)cc1OC`, -5% [at 5 µM].
On to `COc1ccccc1-c1cc(C(F)(F)F)nc(N2CCN(c3ccc(F)cc3)CC2)n1`, for which the inhibition was -8.8%.
Turning to `O=C(N1CCN(c2nc(-c3ccccc3)c3cc([N+](=O)[O-])ccc3n2)CC1)C(F)(F)F`, the inhibition is -4.2% [at 5.2 µM].
As for `Cc1ccc(C(=O)N2CCN(c3nc(-c4ccccc4)c4cc(Br)ccc4n3)CC2)cc1`, the figure is 18% [at 4.6 µM]; as for `COc1ccccc1N1CCN(c2nc(-c3ccc(F)cc3)cc(C(F)(F)F)n2)CC1`, -8.4%; as for `COc1ccc(-c2cn3cccnc3n2)cc1NC(=O)c1ccc(F)c(F)c1`, -13.5% [at 5.8 µM].
In the case of `O=C(O)CCC(=O)N1CCN(c2nc(-c3ccccc3Cl)c3cc(Br)ccc3n2)CC1` it was -2% [at 4.4 µM]; in that of `COc1cccc(-c2cc(C(F)(F)F)nc(N3CCN(c4ccccc4OC)CC3)n2)c1`, -10.4% [at 5 µM]; in that of `CC(C)(C)OC(=O)N1CCN(c2nc(-c3ccccc3Cl)c3cc(Br)ccc3n2)CC1`, -9.1% [at 4.4 µM].
As for `O=C(O)CCC(=O)N1CCN(c2nc(-c3ccccc3)c3cc(Br)ccc3n2)CC1`, the inhibition is -3.9% [at 4.7 µM].
As for `CCCC(=O)Nc1cccc(-c2cn3cccnc3n2)c1`, the figure is -2.8% [at 7.9 µM]; as for `COc1ccc(-c2cn3cccnc3n2)cc1NC(=O)c1ccc(Br)o1`, -10% [at 5.4 µM].
As for `Clc1ccccc1-c1nc(N2CCN(c3ccccc3)CC2)nc2ccc(Br)cc12`, the figure is -7.9% [at 4.6 µM]; as for `COc1ccc(-c2cn3cccnc3n2)cc1NC(=O)c1c(-c2ccccc2Cl)noc1C`, 13.3% [at 4.8 µM]; as for `COc1ccc(-c2cn3cccnc3n2)cc1NC(=O)c1cccc(C(F)(F)F)c1`, 3.7% [at 5.4 µM].
As to `COc1ccc(-c2cc(C(F)(F)F)nc(N3CCN(Cc4ccccc4)CC3)n2)cc1OC`, the inhibition is 69.2% [at 4.9 µM] (active).
`COc1ccc(-c2cc(C(F)(F)F)nc(N3CCN(C)CC3)n2)cc1`: the inhibition is -15.1% [at 6.3 µM].
Turning to `Clc1cccc(-c2nc(N3CCN(Cc4ccccc4)CC3)nc3c2COc2ccccc2-3)c1`, the inhibition is 0.5% [at 4.7 µM].
In the case of `CCOC(=O)N1CCN(c2nc(-c3ccccc3)c3cc(C)ccc3n2)CC1` it was 3.4% [at 5.9 µM]; in that of `COc1ccc(-c2cc(C#N)nc(N3CCN(c4ccccc4)CC3)n2)cc1`, 5.3% [at 6 µM].
With `COc1ccc(-c2cn3cccnc3n2)cc1NC(=O)CCCc1ccccc1`, the inhibition is -8.7% [at 5.8 µM].
Consider `COc1ccc(-c2cn3cccnc3n2)cc1NC(=O)c1ccc(Cl)cc1`, for which the inhibition was 3% [at 5.9 µM].
Consider `O=C(c1ccccc1)N1CCN(c2nc(-c3ccccc3)c3cc([N+](=O)[O-])ccc3n2)CC1`, for which the inhibition was 18.8%.
Take `COc1ccc(-c2cn3cccnc3n2)cc1NC(=O)c1ccccc1Cl`: the inhibition was 19% [at 5.9 µM].
As for `COc1ccc(-c2cc(C(F)(F)F)nc(N3CCN(C(c4ccccc4)c4ccccc4)CC3)n2)cc1OC`, the figure is 25.4% [at 4.2 µM]; as for `O=C(O)/C=C\C(=O)N1CCN(c2nc(-c3ccccc3)c3cc(Br)ccc3n2)CC1`, 15.8% [at 4.8 µM]; as for `COc1ccc(-c2cn3cccnc3n2)cc1NC(=O)c1cccc(Br)c1`, 0.7% [at 5.3 µM].
Regarding `O=C(C1CCCCC1)N1CCN(c2nc(-c3ccccc3Cl)c3cc(Br)ccc3n2)CC1`, the inhibition is -6.3% [at 4.3 µM].
As for `CCN1CCN(c2nc(-c3cccc(Cl)c3)c3c(n2)-c2ccccc2OC3)CC1`, the figure is -10.9% [at 5.5 µM].
`COc1cccc(-c2cc(C(F)(F)F)nc(N3CCN(C)CC3)n2)c1`: the inhibition was -18% [at 6.3 µM].
As to `COc1cccc(-c2cc(C(F)(F)F)nc(N3CCN(C(c4ccccc4)c4ccccc4)CC3)n2)c1`, the inhibition is -3.9% [at 4.4 µM].
As for `CCOC(=O)N1CCN(c2nc(-c3ccc(OC)c(OC)c3)cc(C(F)(F)F)n2)CC1`, the inhibition was 36.1% (active).
Consider `Clc1cccc(-c2nc(N3CCN(c4ccccn4)CC3)nc3c2COc2ccccc2-3)c1`, for which the inhibition was -0.8% [at 4.9 µM].
For `CC1(C)CC(=O)c2cnc(N3CCN(Cc4ccc5c(c4)OCO5)CC3)nc2C1`, the inhibition is -3.3% [at 5.6 µM].
`O=C(c1ccc(Cl)cc1)N1CCN(c2nc(-c3ccccc3)c3ccccc3n2)CC1`: the inhibition is 1.6% [at 5.2 µM].
